The target of test [1] is Transient receptor potential cation channel subfamily V member 1 (Homo sapiens) (UniProt Q8NER1). Nature of the test: HTS Assay for Compounds that Act as Enhancers of the Vanilloid Receptor 1 (AID 488979). Further: 0% is about no effect. In outline: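 TRPV1-expressing cells loaded with Fluo-8 calcium dye; compounds added and calcium influx read kinetically for 3 min (agonist phase), then capsaicin at EC20 added and read 2 min more for enhancement. Fluorescence ex 480/em 520 nm.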

Test [2] addresses Thyrotropin receptor (Homo sapiens) (UniProt P16473). Nature of the test: qHTS Assay for Antagonists of the Thyroid Stimulating Hormone Receptor (AID 488980). Further: series mostly up to about 58 µM; 0% is about no effect. In outline:
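TSHR-HEK293 cells; 70 uM RO 20-1724 PDE inhibitor; compound + EC80 TSH (4 nM final); anti-cAMP cryptate antibody/cAMP-d2 in lysis buffer, 30 min RT; HTRF 665/620 nm read.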
For orientation: qHTS replaces the single test concentration by a dilution series.

In test [3] the target is Thyrotropin-releasing hormone receptor (Homo sapiens) (UniProt P34981). Nature of the test: qHTS for Small Molecule Agonists and Allosteric Enhancers of Human TRH Receptor: Validation Screen for Agonists (AID 493127;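 active means calcium activation more than 3 SD above the typical response in the agonist read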;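 further: intracellular calcium rise by fluo-8 fluorescence before TRH EC20 addition; 0% is about no effect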). To be noted: TRH receptor agonist cell assay; at 2 µM; stronger effect = higher value. In outline:
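Read-out: intracellular calcium release measured kinetically by FDSS (fluo-8, ex 480/em 530 nm), 1 reading/s after a 10-cycle baseline. TRHR cells, 2000/well, cultured 18 h at 33.5C, dye-loaded at room temp. Compound-evoked positive calcium signal flags agonists.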

Test [4] deals with Galactokinase (Homo sapiens) (UniProt P51570). The experiment in a line: qHTS Validation Assay for Inhibitors of Human Galactokinase (GALK) (AID 493189). Further: 0% is about no effect. The method, boiled down: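 Luminescence from leftover ATP (Kinase-Glo Plus, 10 min) served as read-out after a 1 h room-temperature reaction of 5 nM GALK, 100 uM galactose and 35 uM ATP at pH8.0.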
A short description of test [5]: Validation screen for small molecules that induce DNA re-replication in SW480 colon adenocarcinoma cells (AID 504364). Further: 0% is about no effect. In outline:
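Read-out: total Hoechst intensity of nuclei by fluorescence scanning imager; hits raise the fraction of nuclei with elevated DNA content. Cells received compound for 48 hr at 37 C before a 40 min stain.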

The target of test [6] is DNA dC->dU-editing enzyme APOBEC-3G (Homo sapiens) (UniProt Q9HC16). Nature of the test: qHTS for inhibitors of Vif-A3G interactions: Validation (AID 588379). Further: 0% is about no effect. In outline:
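Yellow fluorescence (Ex 488, Em 500-530) of Vif-coexpressing HeLa A3G-eYFP cells, scanned by Acumen cytometer, reports blocked A3G degradation. Cells plated at 700/well overnight at 37 deg C before compound addition, then a further overnight compound incubation at 37 deg C.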

Test [7] has as its target Androgen receptor (Homo sapiens) (UniProt P10275). Nature of the test: qHTS assay for small molecule agonists of androgen receptor signaling (AID 588515; active means well fitted curve in the direction sought with a large enough effect in the signal ratio, with a control signal flat; the % refers to the signal ratio; further: on the % scale 0 is the no-effect control and ±100 the full control effect). Particulars: AR-UAS-bla HEK293, beta-lactamase ratio, agonist 16 h; stronger effect = higher value. In outline:
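Stimulation of an AR-responsive β-lactamase reporter in GripTite HEK293 cells was measured after 16 h compound exposure at 37 °C, via CCF4 fluorescence after 2 h RT. EC50 from Hill fits, normalized to R1881 at 30 nM.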

Test [8] has as its target Thyroid hormone receptor beta (Homo sapiens) (UniProt P10828). Nature of the test: qHTS assay for small molecule agonists of thyroid hormone receptor beta signaling (AID 588545; calls by dose curve). The method, boiled down:
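Agonist activity was read as beta-lactamase CCF4 fluorescence (405 ex, 460/530 em), scaled between DMSO (0%) and 10 nM T3 (100%), then Hill-fitted for EC50 and efficacy. HEK 293 TR-UAS-bla cells in 2% charcoal/dextran FBS medium were exposed 18 h at 37 C.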

For test [9], the target named is Voltage-gated inwardly rectifying potassium channel KCNH2 (Homo sapiens) (UniProt Q12809). Nature of the test: qHTS Assay for Small Molecule Inhibitors of the Human hERG Channel Activity (AID 588834).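 Further: top concentration of the series differs between compounds; on the % scale 0 is the no-effect control and ±100 the full control effect; lower thallium flux fluorescence means stronger hERG block; nearly all actives have a fitted effect of over 50% in size.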 The method, boiled down: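 Thallium-flux (FluxOR) read-out on FDSS: fluorescence read 10 s before and 2 min after stimulation buffer. hERG-BacMam-transduced U2OS cells, compound exposure about 10 min. AC50 by standard Hill equation.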

A short description of test [10]: qHTS assay for small molecule activators of the nuclear factor-kappa B (NF-kB) signaling pathway (AID 651749; active means well fitted activation curve with a large enough effect in the signal ratio; the % refers to the signal ratio; further: series mostly up to about 77 µM; % of control where 0% means no effect). To be noted: NF-kB-bla ME-180 cells, beta-lactamase FRET ratio, 16 h; stronger effect = higher value. The method, boiled down:
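Beta-lactamase reporter expression, controlled by NF-kB response elements in ME-180 cells, was quantified fluorometrically via FRET disruption; cells at 2,000/well had been incubated with 23 nL test compound for 16 hr.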

The nature of test [11]: qHTS assay for environmental chemicals that activate the Aryl hydrocarbon Receptor (AhR) signaling pathway (AID 651777). Further: % of control where 0% means no effect; nearly all actives have a fitted effect of over 15% in size. Particulars: 1A2-DRE human hepatoma cells, luciferase, 24 h; activation: stronger effect = higher value. The method, boiled down: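 1A2-DRE human hepatoma reporter line; 1,200 cells/well; cmpd or DMSO 24 h, 37 C/5% CO2; One-Glo 30 min RT; luciferase lum.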
Test [12] is described as follows: qHTS assay for small molecule agonists of the antioxidant response element (ARE) signaling pathway measured by Nrf2-dependant transcriptional activity (AID 720636; active means well fitted curve in the direction sought with a large enough effect in the repeat runs; an effect the other way counts as inactive or inconclusive;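 further: HepG2 cells with an ARE-driven luciferase reporter; % of control where 0% means no effect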). In outline:
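Cells: ARE-luc HepG2 with Nrf2-responsive luciferase. Medium contained 1% dialyzed FBS. Compound exposure lasted 16 hr at 37 C and 5% CO2, followed by ONE-Glo luciferase detection.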

Test [13] is described as follows: qHTS assay for small molecule agonists of the antioxidant response element (ARE) signaling pathway measured by Nrf2-dependant transcriptional activity - cell viability counter screen (AID 720653; active means well fitted curve in the direction sought with a large enough effect in the repeat runs; an effect the other way counts as inactive or inconclusive; further: on the % scale 0 is the no-effect control and ±100 the full control effect). To be noted: ARE-bla HepG2 viability, CellTiter-Glo ATP luminescence, 16 h; stronger effect = lower value. The method, boiled down: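 ARE-bla HepG2 cells (2,000/well) rested 5 hrs at 37C/5% CO2, then exposed to compounds in DMSO for 16 hrs. Viability was read in the same wells as intracellular ATP by luminescence, 30 min at room temperature after reagent addition.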

A short description of test [14]: qHTS assay for cell viability of HEK293 cells (AID 743288). Further: on the % scale 0 is the no-effect control and ±100 the full control effect; nearly all actives have a fitted effect of over 50% in size. Particulars: ATP luminescence (CellTiter-Glo), 18 h, stronger effect = lower value. The method, boiled down: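 ATP luminescence (CellTiter-Glo) reports metabolically competent cell number after parental HEK293 cells, 2,000/well, were treated with DMSO-dissolved compounds for 18 h at 37 C; reagent incubation 30 min, room temperature.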

Test [15] in a line: qHTS assay for cell viability of the p53RE-bla HCT-116 cell line (AID 743292). Further: potency means the concentration at half of the fitted maximal effect; nearly all actives have a fitted effect of over 55% in size. The method, boiled down: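 HCT-116 p53RE-bla cells seeded 4,000/well; 5 h at 37 C; compound (DMSO) added; 16 h at 37 C; CellTiter-Glo added, 30 min RT; luminescence read.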
Test [16] in a line: qHTS to identify inhibitors of the type 1 interferon - major histocompatibility complex class I in skeletal muscle: primary screen against the NCATS Mechanism Interrogation Plate v5.0 (MIPE) Libary (AID 1347411).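 Further: plate controls were vehicle for no effect and reference inhibitor for full effect; nearly all actives have a fitted effect of over 65% in size.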 In outline: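 HLA-B HiBit myoblasts, dexamethasone-free medium + 4 ng/ml IFN-b, 24 h compound, 11-pt 1:3 from 46 uM final. Readout: Nano-Glo HiBiT lytic luminescence after 10 min lysis, RT.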

Test [17] can be described thus: Primary qHTS for small molecule stabilizers of the endoplasmic reticulum resident proteome: Secreted ER Calcium Modulated Protein (SERCaMP) assay (AID 1508630). Further: on the % scale 0 is the no-effect control and ±100 the full control effect. In outline: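 The SH-SY5Y reporter protocol was run at 3 concentrations up to 38.3 uM (primary) or 11 concentrations (follow-up): 16 h compound, 100 nM thapsigargin for 4 h, then extracellular luciferase luminescence.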

Test [18] in a line: Primary qHTS for inhibitors of nuclear receptor binding SET domain protein 2 (NSD2) in an isogenic RCH-ACV NSD2 p.E1099K mutant (9B) (AID 1645876). Further: on the % scale 0 is the no-effect control and ±100 the full control effect; nearly all actives have a fitted effect of over 70% in size.
Test [19] in a line: Primary qHTS for inhibitors of nuclear receptor binding SET domain protein 2 (NSD2) in an RCH-ACV wild type WT cells (2C) (AID 1645877). Further: on the % scale 0 is the no-effect control and ±100 the full control effect; nearly all actives have a fitted effect of over 70% in size.
Test [20] addresses Glutathione peroxidase 1 (Homo sapiens) (UniProt P07203). Nature of the test: Primary qHTS Assay for Inhibitors of Recombinant Selenoprotein Glutathione Peroxidase 1 (GPX1) (AID 1845191). Further: nearly all actives have a fitted effect of over 65% in size. The method, boiled down:
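GPX1 10 nM, GR 100 nM, GSH 1 mM, NADPH 0.5 mM, CHP 0.5 mM (final). 30-min cpd preincubation, RT. Ex340/Em450 read t=0, t=15 min.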

A short description of test [21]: qHTS drug screen for cell cycle checkpoint inhibitors in PARPi-resistant BRCA-mutant ovarian cancer cell lines. (AID 1963452; calls by dose curve). Particulars: PEO1/OlaR viability, CellTiter-Glo luminescence, 96 h, stronger effect = lower value. In outline: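 PEO1, PEO4 and PEO1/OlaR ovarian cancer cells, 600 per well, exposed 96 h at 37C to a dilution series. Viability read by CellTiter-Glo luminescence, normalized to DMSO and empty wells; activity summarized as Z-AUC.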

Test [22] addresses Nuclear receptor subfamily 1 group I member 2 (Rattus norvegicus) (UniProt Q9R1A7). The experiment in a line: qHTS assay for small molecule activators of the rat pregnane X receptor (rPXR) signaling pathway (AID 651751; call rule not given here; further: 0% is about no effect). Particulars: rPXR reporter cells, luciferase (One-Glo), 24 h.

Structures are written as SMILES. Several values for one entry are separate records, joined by “and”; a condition that tells them apart may be missing. Equal values may be shown once. Results filed as inconclusive are left out. Activity calls are given as the source filed them. Unless noted, the call rests on the fitted dose curve; in most records, active means well fitted curve in the direction sought with a large enough effect; inconclusive means small, poorly fitted or top-dose-only effect, or another doubt; inactive means no such curve, though single readings can be large; an effect the other way counts as inactive or inconclusive.

Glutathione peroxidase 1 (Homo sapiens), sequence (P07203 whole entry, looked up): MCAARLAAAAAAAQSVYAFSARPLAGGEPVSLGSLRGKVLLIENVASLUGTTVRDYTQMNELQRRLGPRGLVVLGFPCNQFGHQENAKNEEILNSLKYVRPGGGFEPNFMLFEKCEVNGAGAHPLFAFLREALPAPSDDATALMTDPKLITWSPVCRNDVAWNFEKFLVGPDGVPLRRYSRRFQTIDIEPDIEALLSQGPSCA
Thyrotropin receptor (Homo sapiens), sequence (P16473 whole entry, looked up): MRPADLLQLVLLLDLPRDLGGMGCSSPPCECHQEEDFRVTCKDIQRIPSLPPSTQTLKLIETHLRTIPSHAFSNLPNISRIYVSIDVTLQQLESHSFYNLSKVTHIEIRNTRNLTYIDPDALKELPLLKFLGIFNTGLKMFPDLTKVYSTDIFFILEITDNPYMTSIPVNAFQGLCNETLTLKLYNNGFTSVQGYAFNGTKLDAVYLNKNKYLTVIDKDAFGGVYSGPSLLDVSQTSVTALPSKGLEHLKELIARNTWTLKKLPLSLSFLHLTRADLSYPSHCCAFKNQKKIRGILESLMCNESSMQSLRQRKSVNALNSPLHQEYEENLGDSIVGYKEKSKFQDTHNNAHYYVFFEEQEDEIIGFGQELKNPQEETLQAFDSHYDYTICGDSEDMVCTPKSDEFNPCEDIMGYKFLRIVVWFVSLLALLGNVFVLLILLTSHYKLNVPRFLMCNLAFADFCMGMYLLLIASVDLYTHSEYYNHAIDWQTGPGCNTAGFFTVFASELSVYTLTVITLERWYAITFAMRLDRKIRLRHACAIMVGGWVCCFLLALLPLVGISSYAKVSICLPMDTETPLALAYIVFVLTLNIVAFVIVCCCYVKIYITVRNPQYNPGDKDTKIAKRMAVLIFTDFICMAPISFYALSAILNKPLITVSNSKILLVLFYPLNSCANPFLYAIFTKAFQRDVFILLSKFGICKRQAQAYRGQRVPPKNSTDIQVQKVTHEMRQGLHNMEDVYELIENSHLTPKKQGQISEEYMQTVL
Thyrotropin-releasing hormone receptor (Homo sapiens), sequence (P34981 whole entry, looked up): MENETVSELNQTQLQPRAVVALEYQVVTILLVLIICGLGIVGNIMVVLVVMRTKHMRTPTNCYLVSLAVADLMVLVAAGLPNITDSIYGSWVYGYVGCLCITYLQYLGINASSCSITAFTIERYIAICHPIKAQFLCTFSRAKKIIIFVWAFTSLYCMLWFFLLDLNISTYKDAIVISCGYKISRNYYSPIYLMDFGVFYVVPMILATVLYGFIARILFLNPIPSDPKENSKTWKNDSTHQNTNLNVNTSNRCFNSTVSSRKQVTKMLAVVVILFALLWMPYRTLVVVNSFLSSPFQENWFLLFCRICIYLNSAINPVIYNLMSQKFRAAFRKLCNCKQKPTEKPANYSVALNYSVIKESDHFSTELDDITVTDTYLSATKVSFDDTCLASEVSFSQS
Nuclear receptor subfamily 1 group I member 2 (Rattus norvegicus), sequence (Q9R1A7 whole entry, looked up): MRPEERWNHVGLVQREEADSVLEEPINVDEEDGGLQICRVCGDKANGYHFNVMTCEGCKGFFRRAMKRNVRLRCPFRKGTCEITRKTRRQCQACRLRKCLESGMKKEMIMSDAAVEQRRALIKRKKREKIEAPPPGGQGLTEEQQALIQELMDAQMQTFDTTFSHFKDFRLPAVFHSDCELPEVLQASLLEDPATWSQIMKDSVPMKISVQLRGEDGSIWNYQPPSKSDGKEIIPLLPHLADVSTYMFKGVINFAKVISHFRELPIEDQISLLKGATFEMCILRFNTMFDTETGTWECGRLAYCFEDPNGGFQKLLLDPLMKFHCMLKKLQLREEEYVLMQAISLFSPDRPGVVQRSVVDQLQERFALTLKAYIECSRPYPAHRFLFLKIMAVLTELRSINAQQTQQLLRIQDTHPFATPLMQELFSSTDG
DNA dC->dU-editing enzyme APOBEC-3G (Homo sapiens), sequence (Q9HC16 whole entry, looked up): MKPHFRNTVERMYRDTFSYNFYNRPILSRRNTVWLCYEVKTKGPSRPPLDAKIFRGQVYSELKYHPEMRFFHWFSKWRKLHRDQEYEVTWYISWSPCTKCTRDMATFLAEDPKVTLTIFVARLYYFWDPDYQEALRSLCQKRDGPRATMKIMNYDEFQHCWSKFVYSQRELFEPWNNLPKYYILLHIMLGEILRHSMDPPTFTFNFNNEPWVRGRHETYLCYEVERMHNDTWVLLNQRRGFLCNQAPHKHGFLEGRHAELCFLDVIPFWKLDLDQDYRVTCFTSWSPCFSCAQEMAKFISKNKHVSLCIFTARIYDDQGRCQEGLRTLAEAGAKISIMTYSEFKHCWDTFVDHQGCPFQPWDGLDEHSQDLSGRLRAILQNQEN
Transient receptor potential cation channel subfamily V member 1 (Homo sapiens), sequence (Q8NER1 whole entry, looked up): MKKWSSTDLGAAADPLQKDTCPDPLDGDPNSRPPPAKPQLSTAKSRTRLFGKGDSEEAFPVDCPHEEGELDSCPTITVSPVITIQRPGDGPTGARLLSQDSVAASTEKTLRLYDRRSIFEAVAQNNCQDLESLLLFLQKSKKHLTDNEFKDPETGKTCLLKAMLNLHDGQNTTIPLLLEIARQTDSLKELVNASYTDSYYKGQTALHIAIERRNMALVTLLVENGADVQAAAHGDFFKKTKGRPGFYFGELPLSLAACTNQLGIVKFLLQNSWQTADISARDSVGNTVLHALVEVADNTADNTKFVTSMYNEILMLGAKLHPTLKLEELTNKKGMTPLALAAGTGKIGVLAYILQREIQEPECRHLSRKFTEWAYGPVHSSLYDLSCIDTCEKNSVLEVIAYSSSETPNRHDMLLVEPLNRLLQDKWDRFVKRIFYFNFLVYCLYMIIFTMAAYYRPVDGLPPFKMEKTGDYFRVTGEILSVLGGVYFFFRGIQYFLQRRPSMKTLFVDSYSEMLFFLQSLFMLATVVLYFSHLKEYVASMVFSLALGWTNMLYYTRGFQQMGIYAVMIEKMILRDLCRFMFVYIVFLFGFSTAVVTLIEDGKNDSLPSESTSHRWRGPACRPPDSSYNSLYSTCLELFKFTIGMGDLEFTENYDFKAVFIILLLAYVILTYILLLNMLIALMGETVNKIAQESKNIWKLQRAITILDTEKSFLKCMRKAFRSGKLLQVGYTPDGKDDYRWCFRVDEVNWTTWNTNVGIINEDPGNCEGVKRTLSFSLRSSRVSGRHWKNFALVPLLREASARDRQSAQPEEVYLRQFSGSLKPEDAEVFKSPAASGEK
Galactokinase (Homo sapiens), sequence (P51570 whole entry, looked up): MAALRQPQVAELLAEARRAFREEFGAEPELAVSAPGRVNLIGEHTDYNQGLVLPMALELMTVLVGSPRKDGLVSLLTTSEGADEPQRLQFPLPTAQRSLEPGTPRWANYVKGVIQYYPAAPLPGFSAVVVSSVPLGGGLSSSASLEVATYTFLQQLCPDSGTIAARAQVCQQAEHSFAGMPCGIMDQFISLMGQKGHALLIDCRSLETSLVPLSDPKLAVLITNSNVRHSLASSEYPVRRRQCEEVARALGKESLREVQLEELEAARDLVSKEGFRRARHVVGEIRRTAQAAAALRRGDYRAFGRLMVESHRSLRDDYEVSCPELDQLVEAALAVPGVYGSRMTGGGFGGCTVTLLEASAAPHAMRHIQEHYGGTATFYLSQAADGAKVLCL
Thyroid hormone receptor beta (Homo sapiens), sequence (P10828 whole entry, looked up): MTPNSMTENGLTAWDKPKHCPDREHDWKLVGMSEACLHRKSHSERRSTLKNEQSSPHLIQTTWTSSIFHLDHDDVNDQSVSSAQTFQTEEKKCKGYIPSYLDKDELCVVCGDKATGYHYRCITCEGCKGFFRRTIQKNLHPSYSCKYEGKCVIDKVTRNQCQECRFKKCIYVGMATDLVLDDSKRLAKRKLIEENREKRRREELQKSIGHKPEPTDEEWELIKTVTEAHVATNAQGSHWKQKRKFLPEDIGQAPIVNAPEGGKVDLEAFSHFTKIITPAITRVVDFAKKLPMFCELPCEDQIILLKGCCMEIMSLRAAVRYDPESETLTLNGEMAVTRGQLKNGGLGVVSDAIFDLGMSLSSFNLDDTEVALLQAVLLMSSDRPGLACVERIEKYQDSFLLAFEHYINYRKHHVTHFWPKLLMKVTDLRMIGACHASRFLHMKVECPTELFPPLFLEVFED
Androgen receptor (Homo sapiens), sequence (P10275 whole entry, looked up): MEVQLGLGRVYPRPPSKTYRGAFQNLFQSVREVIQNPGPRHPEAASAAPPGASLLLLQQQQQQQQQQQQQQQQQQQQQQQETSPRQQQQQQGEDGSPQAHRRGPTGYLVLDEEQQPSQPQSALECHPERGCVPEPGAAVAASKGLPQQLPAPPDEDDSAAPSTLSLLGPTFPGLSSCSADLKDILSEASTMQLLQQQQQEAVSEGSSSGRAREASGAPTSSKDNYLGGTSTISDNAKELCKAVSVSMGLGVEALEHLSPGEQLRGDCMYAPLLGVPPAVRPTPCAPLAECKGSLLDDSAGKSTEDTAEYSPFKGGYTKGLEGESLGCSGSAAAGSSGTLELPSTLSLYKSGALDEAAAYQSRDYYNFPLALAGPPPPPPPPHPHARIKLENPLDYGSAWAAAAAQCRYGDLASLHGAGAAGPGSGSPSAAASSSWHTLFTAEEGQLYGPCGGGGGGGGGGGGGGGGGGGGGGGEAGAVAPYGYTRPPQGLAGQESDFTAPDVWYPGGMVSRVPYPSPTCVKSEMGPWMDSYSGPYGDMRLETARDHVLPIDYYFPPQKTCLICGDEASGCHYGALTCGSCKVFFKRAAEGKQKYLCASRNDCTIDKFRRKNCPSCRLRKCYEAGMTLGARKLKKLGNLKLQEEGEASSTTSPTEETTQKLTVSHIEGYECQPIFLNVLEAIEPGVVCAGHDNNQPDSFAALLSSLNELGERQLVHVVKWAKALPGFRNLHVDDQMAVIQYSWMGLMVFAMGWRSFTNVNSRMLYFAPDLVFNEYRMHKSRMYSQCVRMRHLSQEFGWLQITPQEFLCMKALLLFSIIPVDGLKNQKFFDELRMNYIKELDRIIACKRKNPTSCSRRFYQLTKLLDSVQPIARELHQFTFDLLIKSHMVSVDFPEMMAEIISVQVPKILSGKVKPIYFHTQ

Turning to `CN(CCOc1ccc(C[C@H](Nc2ccccc2C(=O)c2ccccc2)C(=O)O)cc1)c1ccccn1`, the result in test [1], in test [2], in test [4], in [5], in test [6] and in test [8] was inactive. Besides, the outcome in [12] was inactive. Besides, the activation in test [3] is 2.06% (inactive); in test [7], -13.2% (inactive); in test [10], 1.83% (inactive); in test [11], 3.94% (inactive). The Potency result in test [9], in [16], in test [17], in test [18], in [19] and in test [20] was “inactive” each time. Moreover, the max response is 2.06% (inactive) in [13], -5.97% (inactive) in test [14] and 1.12% (inactive) in [22]. In addition, in test [15], the Potency was 50.1 µM (active). Also, the Z-AUC was 0.115 (inactive) and 0.904 (inactive) in [21]; 0.442 and 0.488 in test [21] (measured here: PEO1 parental Z-AUC); 0.445 and 0.87 in test [21] (measured here: PEO4 Z-AUC).

For the origin of these results see PubChem BioAssay (NCATS).
